Data published in PubChem BioAssay (NCI).
Compounds without any hit were thinned out: in the full panel of roughly 83,000, 20% have a hit.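 Values shown are percent growth following 48 h exposure of cells in 96-well plates to a single concentration of compound; below 10 was considered active.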 The source made the active and inactive calls.

Key:
Experiment in all cases: NCI-60 one-dose screen, 48 h (100 = growth as untreated, 0 = no growth, -100 = all killed)
Details in all cases: 10 µM unless noted
[1] = tested on: SR leukemia
[2] = tested on: RPMI-8226 leukemia
[3] = tested on: OVCAR-8 ovarian
[4] = tested on: OVCAR-5 ovarian
[5] = tested on: OVCAR-4 ovarian
[6] = tested on: SK-OV-3 ovarian
[7] = tested on: IGROV1 ovarian
[8] = tested on: OVCAR-3 ovarian
[9] = tested on: HS 578T breast
[10] = tested on: NCI/ADR-RES ovarian

Measured: growth

O=C(C(=O)N1CCOCC1)c1ccc(O[C@H]2O[C@H](CO)[C@@H](O)[C@H](O)[C@@H]2O)cc1
inactive: [1] 94.6% | [2] 96.8% | [3] 109% | [4] 98.6% | [5] 105% | [6] 106% | [7] 106% | [8] 121% | [9] 183% | [10] 105%

CC(=O)Nc1ccc(C(=O)/C=C/c2ccc(N(C)C)cc2)cc1
inactive: [1] 96.6% | [2] 102% | [3] 102% | [4] 106% | [5] 109% | [6] 101% | [7] 95.4% | [8] 105% | [9] 101% | [10] 99.3%

O=Nc1c(-c2c(O)[nH]c3cc(Br)ccc23)[nH]c2ccccc12
active: [1] -40.5% | [2] -5.99% | [3] -17.4% | [4] -72.9% | [5] 7.53% | [6] -77.8% | [7] -44.5% | [8] -64.9% | [9] -49.7% | [10] -76.7%

FC(F)(F)c1cccc(-c2[nH]ncc2-c2nnnn2-c2ccccc2)c1
inactive: [1] 25.6% | [2] 29.6% | [3] 58.9% | [4] 69.6% | [5] 66.4% | [6] 55.4% | [7] 56.2% | [8] 48.4% | [9] 43.6% | [10] 12.2%

C[C@@H](c1ccc2c(c1)[nH]c1ccc(Cl)cc12)c1nc2ccc(Cl)cc2[nH]1
active: [2] 8.76%
inactive: [1] 43.2% | [3] 94% | [4] 75.2% | [5] 74.2% | [6] 96.3% | [7] 57.6% | [8] 72% | [9] 107% | [10] 88.1%

COc1cc2ncnc(-n3ncc4cc(NC(=O)Nc5ccc(Cl)c(C)c5)ccc43)c2cc1OC
inactive: [1] 71.5% | [2] 96.8% | [3] 110% | [4] 109% | [5] 98.3% | [6] 119% | [7] 96.2% | [8] 107% | [9] 75.9% | [10] 98.7%

CCN(CC)CCCC(C)Nc1c(C)cnc2cc(Cl)c(C)cc12 (stereo not given)
inactive: [1] 16.5% | [2] 43.6% | [3] 96% | [4] 98.1% | [5] 85.4% | [6] 98.5% | [7] 96.3% | [8] 92.9% | [9] 96.3% | [10] 93.2%

C/C(=N\Nc1cccc(Cl)n1)c1ccccn1
active: [1] 6.31% | [10] 0.96%
inactive: [2] 20.8% | [3] 20.2% | [4] 23.5% | [5] 10.5% | [6] 22.5% | [7] 17% | [8] 26.7% | [9] 58.9%

CC(C)OCC1CO1 (stereo not given)
inactive: [1] 102% | [2] 113% | [3] 113% | [4] 101% | [5] 115% | [6] 106% | [7] 110% | [8] 107% | [9] 104% | [10] 109%

O=Nc1ccc(O)c2ccccc12
active: [2] -12.1% | [3] 7.56% | [4] 1.31% | [5] -96.5% | [7] 2.08% | [8] -6.85% | [10] -0.605%
inactive: [1] 11.5% | [6] 99.9% | [9] 53.2%

CCCCn1c(Cc2ccc(OC)cc2)nc2cc(OC)c(OC)cc2c1=O
inactive: [2] 26.1% | [3] 78.2% | [4] 104% | [5] 73.6% | [6] 99.4% | [7] 81.3% | [8] 86.3% | [9] 94.5% | [10] 72.5%
active: [1] 2.75%

C[C@H]1C[C@@H](n2cnc3c(N)nccc32)[C@H](O)[C@@H]1O
active: [1] -54.1%
inactive: [2] 117% | [3] 99% | [4] 103% | [5] 110% | [6] 117% | [7] 560% | [8] 120% | [9] 109% | [10] 128%

COc1ccc(OC)c(Cn2cc3c(c2-c2ccccc2)CCc2cnoc2-3)c1
inactive: [1] 22% | [2] 61.1% | [3] 79% | [4] 90.8% | [5] 77.6% | [6] 48.2% | [7] 44.7% | [8] 17.9% | [9] 59.3% | [10] 20.5%

O=C(Nc1ccc(-n2cc(-c3ccncc3)c(-c3ccc(Cl)c(O)c3)n2)cc1)c1ccc(Cl)c(Cl)c1
inactive: [3] 38.5% | [4] 56.5% | [5] 47.4% | [6] 34.1% | [7] 67.4% | [8] 61.3% | [10] 51.6%
active: [1] 5.94% | [2] -25.9% | [9] -35.1%

O=C(CBr)OCc1ccc([N+](=O)[O-])o1
inactive: [1] 88.1% | [2] 86.3% | [3] 96.9% | [4] 101% | [5] 77.9% | [6] 105% | [7] 10.5% | [8] 104% | [9] 106% | [10] 101%

O=S(=O)(Cc1cccc2c(CS(=O)(=O)c3ccc(Cl)cc3)cccc12)c1ccc(Cl)cc1
inactive: [1] 94.7% | [2] 96.3% | [3] 71.1% | [4] 97.3% | [5] 100% | [6] 94.7% | [7] 91.4% | [8] 95.9% | [9] 70.8% | [10] 90%

Cc1c(O)c(N=Nc2ccc(C(=O)O)c(O)c2)c2ccccc2c1O
inactive: [1] 85.8% | [2] 106% | [3] 96.9% | [4] 25.5% | [5] 107% | [6] 95.5% | [8] 108% | [9] 94.7% | [10] 110%
active: [7] -25.9%

CCC(C)(C)c1ccc(OCCCCCCN2CCNCC2)cc1
active: [1] -2.78% | [2] -16.4%
inactive: [3] 75.2% | [4] 91.6% | [5] 70% | [6] 101% | [7] 87.3% | [8] 69.4% | [9] 64.2% | [10] 76.4%

CCCCCCCCCCC1OC(C)CC(C)O1 (stereo not given)
inactive: [1] 71.6% | [2] 99.6% | [3] 99.5% | [4] 99.2% | [5] 111% | [6] 103% | [7] 109% | [8] 98.3% | [9] 101% | [10] 105%

CCOC(=O)c1c(C)oc2ncnc(Nc3ccc(C(=O)NCCc4ccccc4)cc3)c12
inactive: [1] 89.2% | [2] 84.6% | [3] 76.7% | [4] 110% | [5] 45.5% | [6] 85.6% | [7] 102% | [8] 97.3% | [9] 51.2% | [10] 76.9%

O=C1Nc2c(c(=O)n(-c3ccccc3)c3ccccc23)C(c2ccc(Cl)cc2)N1 (stereo not given)
inactive: [1] 77.8% | [2] 90.5% | [3] 82.4% | [4] 101% | [5] 105% | [6] 89.8% | [7] 84% | [8] 106% | [9] 70.2% | [10] 99.7%

CC(=O)NNC(=O)c1sc(NC(C)=O)nc1C
inactive: [1] 87.4% | [2] 105% | [3] 95.6% | [4] 97% | [5] 122% | [6] 92.6% | [7] 23.4% | [8] 103% | [9] 74.9% | [10] 104%

O=C(Nc1ccc(-n2cc(-c3ccncc3)c(-c3ccc(Cl)c(O)c3)n2)cc1)c1ccc(Cl)c(C(F)(F)F)c1
inactive: [4] 52.6% | [5] 40.6% | [6] 14.4% | [7] 27.5% | [10] 29.4%
active: [1] -13.4% | [2] -42.7% | [3] -1.91% | [8] -24.9% | [9] -53.7%

O=C(Nc1ccccc1)Nc1ccc(Nc2ncnc3sc4c(c23)CCCC4)cc1
inactive: [1] 97.9% | [2] 99.3% | [3] 107% | [4] 119% | [5] 107% | [6] 99.6% | [7] 107% | [8] 103% | [9] 85.3% | [10] 107%

COc1nc(OC)nc(-c2cc(-c3cc(OC)c(OC)c(OC)c3)no2)n1
inactive: [1] 95.6% | [2] 90.4% | [3] 98.3% | [4] 115% | [5] 106% | [6] 116% | [7] 121% | [8] 116% | [9] 95.2% | [10] 98.9%

COC(=O)c1ccc2[nH]c(O)c(C(=Nc3ccc(N(C)C(=O)CN4CCN(C)CC4)cc3)c3ccc4c(c3)OCO4)c2c1
active: [1] 0.377% | [2] -13.7% | [6] -8.57% | [7] 4.12%
inactive: [3] 20.3% | [4] 35.8% | [5] 28.1% | [8] 10.9% | [9] 10.5% | [10] 104%

CCCOC(=O)c1c(C)n(C)c2scc[n+]12
inactive: [1] 13.6% | [2] 54.8% | [3] 72.8% | [4] 75.1% | [5] 73.8% | [6] 93.9% | [7] 15.9% | [8] 71.2% | [9] 77.6% | [10] 78.9%
